# Laboratory results as given in the supplement of paper PMC4022240.
# ± gives the standard deviation.
# T1: HaloTag-ATRX ADD domain (163-292)
# T1 chain: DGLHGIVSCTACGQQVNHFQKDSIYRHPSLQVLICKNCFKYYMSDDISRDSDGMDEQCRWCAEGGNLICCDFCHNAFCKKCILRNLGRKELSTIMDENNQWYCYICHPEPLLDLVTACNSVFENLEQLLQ
# Legend:
# Assay in all cases: peptide microarray binding signal (635 nm), min-max normalized on array (fraction of array maximum); higher = stronger binding
# Conditions in all cases: peptide region: H3 11-23
# [1] = molecular target: T1, HaloTag-ATRX ADD domain (163-292)
# Procedure, shortened: (§1)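 Arrays carried histone 13-mer peptide–cellulose conjugates printed in triplicate on nitrocellulose alongside a Cy3 tracer. After overnight blocking at 4°C, they were incubated for 1 h at 4°C with biotin-labelled HaloTag reader fusions (10 nM to 1 μM) plus streptavidin-Alexa Fluor 647, or with rabbit histone antibodies (1:10,000 to 1:2,000) plus anti-rabbit Alexa 647. Scanning on an Axon GenePix 4000B used 635 nm for signal and 532 nm for misprints. The binding signal reported is each triplicate's mean spot intensity after per-library min-max scaling.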
# [2] = molecular target: HaloTag-ING2 PHD (mouse Ing2 200-280)
# Procedure, shortened: as §1
# [3] = molecular target: anti-H3K4me3 antibody ab8580
# Procedure, shortened: as §1
# [4] = molecular target: anti-H3K9me3 antibody ab8898
# Procedure, shortened: as §1
# [5] = peptide modifications: H3K14me1 H3K18me3, binder concentration: 1:2,000 dilution
# [6] = peptide modifications: H3K14me1 H3K18me3, binder concentration: 1:10,000 dilution
# [7] = peptide modifications: H3K14me2, binder concentration: 1:2,000 dilution
# [8] = peptide modifications: H3K14me2, binder concentration: 1:10,000 dilution
# [9] = peptide modifications: H3K14me1 H3R17me1, binder concentration: 1:2,000 dilution
# [10] = peptide modifications: H3K14me1 H3R17me1, binder concentration: 1:10,000 dilution
# [11] = peptide modifications: H3K14me1 H3K18me2, binder concentration: 1:2,000 dilution
# [12] = peptide modifications: H3K14me1 H3K18me2, binder concentration: 1:10,000 dilution
# [13] = peptide modifications: H3K14me1 H3R17me2s, binder concentration: 1:2,000 dilution
# [14] = peptide modifications: H3K14me1 H3R17me2s, binder concentration: 1:10,000 dilution
# [15] = peptide modifications: H3K14me1 H3R17cit, binder concentration: 1:2,000 dilution
# [16] = peptide modifications: H3K14me1 H3R17cit, binder concentration: 1:10,000 dilution
# [17] = peptide modifications: H3K14me1 H3K18me1, binder concentration: 1:2,000 dilution
# [18] = peptide modifications: H3K14me1 H3K18me1, binder concentration: 1:10,000 dilution
# [19] = peptide modifications: H3K14me1 H3R17me2a, binder concentration: 1:2,000 dilution
# [20] = peptide modifications: H3K14me1 H3R17me2a, binder concentration: 1:10,000 dilution
# [21] = peptide modifications: H3K14me2 H3K18ac, binder concentration: 1:2,000 dilution
# [22] = peptide modifications: H3K14me2 H3K18ac, binder concentration: 1:10,000 dilution
# [23] = peptide modifications: H3K14me2 H3K18me1, binder concentration: 1:2,000 dilution
# [24] = peptide modifications: H3K14me2 H3K18me1, binder concentration: 1:10,000 dilution
binder,measurement,setting,value
TGGKAPRKQLATK [H3 11-23 T G G Kme A P R Kme3 Q L A T K],peptide microarray binding signal,"[1]; peptide modifications: H3K14me1 H3K18me3, binder concentration: 50 nM",0.00705 ± 0.00051
same,peptide microarray binding signal,"[1]; peptide modifications: H3K14me1 H3K18me3, binder concentration: 500 nM",0.0115 ± 0.00073
same,peptide microarray binding signal,"[2]; peptide modifications: H3K14me1 H3K18me3, binder concentration: 10 nM",0.0113 ± 0.00048
same,peptide microarray binding signal,"[2]; peptide modifications: H3K14me1 H3K18me3, binder concentration: 100 nM",0.0191 ± 0.00089
same,peptide microarray binding signal,[3]; [5],0.389 ± 0.079
same,peptide microarray binding signal,[3]; [6],0.473 ± 0.23
same,peptide microarray binding signal,[4]; [5],0.0513 ± 0.004
same,peptide microarray binding signal,[4]; [6],0.0139 ± 0.0023
TGGKAPRKQLATK [H3 11-23 T G G Kme2 A P R K Q L A T K],peptide microarray binding signal,"[1]; peptide modifications: H3K14me2, binder concentration: 50 nM",0.00614 ± 7.5e-05
same,peptide microarray binding signal,"[1]; peptide modifications: H3K14me2, binder concentration: 500 nM",0.0148 ± 0.0014
same,peptide microarray binding signal,"[2]; peptide modifications: H3K14me2, binder concentration: 10 nM",0.00806 ± 0.00059
same,peptide microarray binding signal,"[2]; peptide modifications: H3K14me2, binder concentration: 100 nM",0.00928 ± 0.002
same,peptide microarray binding signal,[3]; [7],0.00381 ± 0.00026
same,peptide microarray binding signal,[3]; [8],0.00331 ± 0.00013
same,peptide microarray binding signal,[4]; [7],0.00619 ± 0.00091
same,peptide microarray binding signal,[4]; [8],0.00548 ± 0.0005
TGGKAPRKQLATK [H3 11-23 T G G Kme A P Rme K Q L A T K],peptide microarray binding signal,"[1]; peptide modifications: H3K14me1 H3R17me1, binder concentration: 50 nM",0.0069 ± 0.00032
same,peptide microarray binding signal,"[1]; peptide modifications: H3K14me1 H3R17me1, binder concentration: 500 nM",0.0148 ± 0.001
same,peptide microarray binding signal,"[2]; peptide modifications: H3K14me1 H3R17me1, binder concentration: 10 nM",0.00674 ± 0.00033
same,peptide microarray binding signal,"[2]; peptide modifications: H3K14me1 H3R17me1, binder concentration: 100 nM",0.0121 ± 0.00053
same,peptide microarray binding signal,[3]; [9],0.00587 ± 0.0018
same,peptide microarray binding signal,[3]; [10],0.0114 ± 0.0068
same,peptide microarray binding signal,[4]; [9],0.0084 ± 0.0022
same,peptide microarray binding signal,[4]; [10],0.00427 ± 0.0008
TGGKAPRKQLATK [H3 11-23 T G G Kme A P R Kme2 Q L A T K],peptide microarray binding signal,"[1]; peptide modifications: H3K14me1 H3K18me2, binder concentration: 50 nM",0.009 ± 0.00035
same,peptide microarray binding signal,"[1]; peptide modifications: H3K14me1 H3K18me2, binder concentration: 500 nM",0.018 ± 0.00081
same,peptide microarray binding signal,"[2]; peptide modifications: H3K14me1 H3K18me2, binder concentration: 10 nM",0.00913 ± 0.00044
same,peptide microarray binding signal,"[2]; peptide modifications: H3K14me1 H3K18me2, binder concentration: 100 nM",0.0241 ± 0.008
same,peptide microarray binding signal,[3]; [11],0.0068 ± 0.0002
same,peptide microarray binding signal,[3]; [12],0.00588 ± 0.00018
same,peptide microarray binding signal,[4]; [11],0.00371 ± 0.00042
same,peptide microarray binding signal,[4]; [12],0.00271 ± 4.1e-05
TGGKAPRKQLATK [H3 11-23 T G G Kme A P Rme2s K Q L A T K],peptide microarray binding signal,"[1]; peptide modifications: H3K14me1 H3R17me2s, binder concentration: 50 nM",0.00793 ± 0.00067
same,peptide microarray binding signal,"[1]; peptide modifications: H3K14me1 H3R17me2s, binder concentration: 500 nM",0.0311 ± 0.0068
same,peptide microarray binding signal,"[2]; peptide modifications: H3K14me1 H3R17me2s, binder concentration: 10 nM",0.0249 ± 0.0026
same,peptide microarray binding signal,"[2]; peptide modifications: H3K14me1 H3R17me2s, binder concentration: 100 nM",0.0474 ± 0.0059
same,peptide microarray binding signal,[3]; [13],0.00508 ± 0.0026
same,peptide microarray binding signal,[3]; [14],0.0135 ± 0.0052
same,peptide microarray binding signal,[4]; [13],0.0103 ± 0.0018
same,peptide microarray binding signal,[4]; [14],0.00709 ± 0.00074
TGGKAPRKQLATK [H3 11-23 T G G Kme A P Rcit K Q L A T K],peptide microarray binding signal,"[1]; peptide modifications: H3K14me1 H3R17cit, binder concentration: 50 nM",0.00351 ± 0.00027
same,peptide microarray binding signal,"[1]; peptide modifications: H3K14me1 H3R17cit, binder concentration: 500 nM",0.0134 ± 0.00059
same,peptide microarray binding signal,"[2]; peptide modifications: H3K14me1 H3R17cit, binder concentration: 10 nM",0.0121 ± 0.0023
same,peptide microarray binding signal,"[2]; peptide modifications: H3K14me1 H3R17cit, binder concentration: 100 nM",0.0268 ± 0.0021
same,peptide microarray binding signal,[3]; [15],0.00151 ± 0.00025
same,peptide microarray binding signal,[3]; [16],0.00223 ± 0.00013
same,peptide microarray binding signal,[4]; [15],0.00267 ± 0.00024
same,peptide microarray binding signal,[4]; [16],0.00271 ± 0.00023
TGGKAPRKQLATK [H3 11-23 T G G Kme A P R Kme Q L A T K],peptide microarray binding signal,"[1]; peptide modifications: H3K14me1 H3K18me1, binder concentration: 50 nM",0.00561 ± 0.00015
same,peptide microarray binding signal,"[1]; peptide modifications: H3K14me1 H3K18me1, binder concentration: 500 nM",0.00886 ± 0.00086
same,peptide microarray binding signal,"[2]; peptide modifications: H3K14me1 H3K18me1, binder concentration: 10 nM",0.0118 ± 0.0022
same,peptide microarray binding signal,"[2]; peptide modifications: H3K14me1 H3K18me1, binder concentration: 100 nM",0.0213 ± 0.0055
same,peptide microarray binding signal,[3]; [17],0.00619 ± 0.0022
same,peptide microarray binding signal,[3]; [18],0.00611 ± 0.00051
same,peptide microarray binding signal,[4]; [17],0.00311 ± 0.00053
same,peptide microarray binding signal,[4]; [18],0.00213 ± 5.2e-05
TGGKAPRKQLATK [H3 11-23 T G G Kme A P Rme2a K Q L A T K],peptide microarray binding signal,"[1]; peptide modifications: H3K14me1 H3R17me2a, binder concentration: 50 nM",0.00643 ± 0.00034
same,peptide microarray binding signal,"[1]; peptide modifications: H3K14me1 H3R17me2a, binder concentration: 500 nM",0.0164 ± 0.0061
same,peptide microarray binding signal,"[2]; peptide modifications: H3K14me1 H3R17me2a, binder concentration: 10 nM",0.00633 ± 0.00014
same,peptide microarray binding signal,"[2]; peptide modifications: H3K14me1 H3R17me2a, binder concentration: 100 nM",0.0122 ± 0.0012
same,peptide microarray binding signal,[3]; [19],0.00328 ± 0.0014
same,peptide microarray binding signal,[3]; [20],0.00896 ± 0.0044
same,peptide microarray binding signal,[4]; [19],0.00393 ± 0.00055
same,peptide microarray binding signal,[4]; [20],0.00398 ± 0.00069
TGGKAPRKQLATK [H3 11-23 T G G Kme2 A P R Kac Q L A T K],peptide microarray binding signal,"[1]; peptide modifications: H3K14me2 H3K18ac, binder concentration: 50 nM",0.00868 ± 0.00034
same,peptide microarray binding signal,"[1]; peptide modifications: H3K14me2 H3K18ac, binder concentration: 500 nM",0.0165 ± 0.0015
same,peptide microarray binding signal,"[2]; peptide modifications: H3K14me2 H3K18ac, binder concentration: 10 nM",0.0173 ± 0.003
same,peptide microarray binding signal,"[2]; peptide modifications: H3K14me2 H3K18ac, binder concentration: 100 nM",0.0242 ± 0.0017
same,peptide microarray binding signal,[3]; [21],0.0129 ± 0.0016
same,peptide microarray binding signal,[3]; [22],0.0111 ± 0.00098
same,peptide microarray binding signal,[4]; [21],0.00806 ± 0.00086
same,peptide microarray binding signal,[4]; [22],0.00496 ± 0.00013
TGGKAPRKQLATK [H3 11-23 T G G Kme2 A P R Kme Q L A T K],peptide microarray binding signal,"[1]; peptide modifications: H3K14me2 H3K18me1, binder concentration: 50 nM",0.00752 ± 0.0013
same,peptide microarray binding signal,"[1]; peptide modifications: H3K14me2 H3K18me1, binder concentration: 500 nM",0.0129 ± 0.00084
same,peptide microarray binding signal,"[2]; peptide modifications: H3K14me2 H3K18me1, binder concentration: 10 nM",0.013 ± 0.0021
same,peptide microarray binding signal,"[2]; peptide modifications: H3K14me2 H3K18me1, binder concentration: 100 nM",0.0405 ± 0.012
same,peptide microarray binding signal,[3]; [23],0.0136 ± 0.0009
same,peptide microarray binding signal,[3]; [24],0.00964 ± 0.0012
same,peptide microarray binding signal,[4]; [23],0.00565 ± 0.00074
same,peptide microarray binding signal,[4]; [24],0.0045 ± 0.00053
